In PubChem BioAssay AID651640 (Broad Institute, 2012):
Hit rate of the full screen: of about 350,000 compounds, about 6,000 (1.7%) were called active. Inconclusive results (about 5%) are left out. Cut-off read from the data, not from the text of the source: active = CPE inhibition above about 20% (passing the limit was not always enough); inconclusive = no clear call, values can overlap the other calls; tested in BHK-21 cells. The entries come from a sample that favours actives as a whole.

assay: inhibitors of DENV2 cytopathic effect, primary screen, cell-based, plate reader, single concentration (AID 651640); details: DENV2-infected cells, cytopathic effect rescue, at 9.99 µM, hits give high values;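 note: 0% = median of neutral control wells and 100% = median of positive control wells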

Row | SMILES | CPE inhibition
1 | COC(=O)[C@]12C[C@H](CC(=O)N3CCN(C(=O)C4CC4)CC3)C(=O)N(Cc3ccc4c(c3)OCO4)C1=C[C@H](C(C)(C)C)O[C@@H]2C | 0.269% (inactive)
2 | Cc1ccc(S(=O)(=O)Nc2ccc3c(c2)C(=O)N([C@@H](C)CO)C[C@H](C)[C@@H](CN(C)C(=O)Nc2ccc(F)cc2)OCCCC[C@H](C)O3)cc1 | 0.458% (inactive)
3 | COC(=O)[C@H]1C[C@H](OC(=O)NCc2ccccc2)[C@@]2(O)CN(S(=O)(=O)c3ccc(C)cc3)CC2[C@H]1C(=O)OC (stereo not given in full) | 11.6% (inactive)
4 | Cc1ccc(S(=O)(=O)N2C[C@@H](C)[C@]3(C2)[C@H](O)[C@H](OC(=O)NCc2ccccc2)C[C@H]2C(=O)N(c4ccccc4)C(=O)[C@H]23)cc1 | 31.2% (active)
5 | COCC(=O)Nc1ccc2c(c1)[C@@H]1C[C@H](CC(=O)NCc3ccc(Cl)cc3)O[C@H](CO)[C@@H]1O2 | 2.48% (inactive)
6 | CCOC(=O)[C@H]1[C@H]2COc3ccc(Cl)cc3[C@@H]2N2C(=O)c3cc(C)ccc3NC(=O)[C@@]12C | 4.71% (inactive)
7 | COc1ccccc1C#Cc1ccc([C@@H]2[C@@H](CO)N(C(=O)C3CC3)[C@H]2C#N)cc1 | 1.77% (inactive)
8 | C[C@@H]1CN([C@H](C)CO)C(=O)c2cc(-c3ccc(C#N)cc3)cnc2O[C@@H]1CN(C)C(=O)Nc1ccccc1 | -5.47% (inactive)
9 | Cc1ccccc1C1=NC(C(F)(F)F)(C(F)(F)F)c2c(n(-c3ccc(F)cc3)c(=O)[nH]c2=O)N1 | 22.3% (active)
10 | Cc1cccn2c(CNCC(C)Oc3cccnc3)c(C(=O)N3CCOCC3)nc12 (stereo not given) | 5.69% (inactive)
11 | C[C@@H]1CN([C@@H](C)CO)C(=O)c2cc(NC(=O)C3CCCCC3)ccc2O[C@@H](C)CCCCO[C@@H]1CN(C)C(=O)Nc1ccccc1 | -1.11% (inactive)
12 | O=C(CN1CCc2cc3c(cc2C1)OCCCO3)Nc1ccccc1 | 28.1% (active)
13 | CN1c2ccc(-c3cccc(C#N)c3)cc2[C@@H]2[C@@H](CCN2C(=O)NC2CCCCC2)[C@@H]1CO | -19.7% (inactive)
14 | N#Cc1cccc(-c2ccc(C3[C@H]4CNC[C@@H]3N4Cc3cncnc3)cc2)c1 (stereo not given in full) | -5.94% (inactive)
15 | C[C@@H]1CCCCO[C@@H](CN(C)C(=O)CCCN(C)C)[C@@H](C)CN([C@H](C)CO)C(=O)c2cc(NC(=O)Nc3ccc(F)cc3)ccc2O1 | 26.3% (active)
16 | O=C(C[C@@H]1CC[C@@H]2[C@H](COC[C@H](O)CN2S(=O)(=O)c2ccc(Cl)cc2)O1)N[C@@H]1CCN(Cc2ccccc2)C1 | 3.99% (inactive)
17 | CCCC#Cc1ccc([C@H]2[C@H]3CN(Cc4cncnc4)CCCCN3[C@H]2CO)cc1 | -10.9% (inactive)
18 | O=C(Cc1ccccn1)N1CC(=O)N2[C@H](C1)[C@@H](c1ccc(-c3ccccc3)cc1)[C@@H]2CO | 4.12% (inactive)
19 | O=C(C1CCC1)N1C[C@@H]2N[C@H](C1)C2c1ccc(-c2cncnc2)cc1 (stereo not given in full) | 10.6% (inactive)
20 | C[C@@H]1CN([C@H](C)CO)C(=O)Cc2cc(NC(=O)Cc3ccccc3)ccc2O[C@H]1CN(C)S(=O)(=O)c1cccs1 | 1.69% (inactive)
21 | Cc1noc(C)c1S(=O)(=O)Nc1ccc2c(c1)CC(=O)N([C@@H](C)CO)C[C@@H](C)[C@@H](CN(C)C(=O)Nc1ccc(C(F)(F)F)cc1)O2 | 46.5% (active)
22 | CN(C)C(=O)[C@@H]1[C@@H](CO)[C@@H]2Cn3c(cccc3=O)[C@H]1N2C(=O)c1ccc(F)cc1 | 2.89% (inactive)

Row | SMILES | CPE inhibition
23 | Cc1[nH]c2ccccc2c1CC(=O)Nc1ccc(Nc2cccnc2)c(-c2cccc(Cl)c2)c1 | -3.53% (inactive)
24 | Cc1ccc(-n2nc3c(c2NC(=O)CCC2CCCCC2)CS(=O)C3)cc1 (stereo not given) | -3.75% (inactive)
25 | COc1ccc(NC(=O)N(C)C[C@H]2Oc3c(NC(=O)Nc4cccc5ccccc45)cccc3C(=O)N([C@@H](C)CO)C[C@H]2C)cc1 | 18.2% (inactive)
26 | Cc1ccc(S(=O)(=O)N(C)C[C@H]2OCc3ccccc3-c3ccccc3C(=O)N([C@@H](C)CO)C[C@@H]2C)cc1 | 0.795% (inactive)
27 | CO[C@H]1CN(C)C(=O)c2ccc(NC(=O)c3cccc(F)c3)cc2OC[C@H](C)N(CC2CC2)C[C@@H]1C | -4.07% (inactive)
28 | COc1ccc(OC)c(C(C)NC(=S)Nc2ccc(S(=O)(=O)Nc3ncccn3)cc2)c1 (stereo not given) | 49.8% (active)
29 | O=C1CN(S(=O)(=O)c2ccccc2)C[C@H]2[C@H](c3ccc(C4=CCCC4)cc3)[C@@H](CO)N12 | -1.48% (inactive)
30 | CCS(=O)(=O)N1CC2(CN(Cc3cc(F)ccc3F)[C@@H](CO)c3c2c2ccc(OC)cc2n3C)C1 | -8.85% (inactive)
31 | C[C@@H]1CN([C@H](C)CO)C(=O)c2cc(NC(=O)Nc3ccc(F)cc3)ccc2O[C@@H](C)CCCCO[C@H]1CN(C)Cc1ccc(Cl)c(Cl)c1 | -2.33% (inactive)
32 | O=C(NNC(=O)c1ccccc1O)c1ccccc1O | 48.5% (active)
33 | Cc1ccc(O)c(CCc2ccccc2)n1 | 1.33% (inactive)
34 | CC(=O)N[C@H]1CC[C@H](CCNC(=O)C2CC2)O[C@H]1CO | -5.24% (inactive)
35 | O=S(=O)(c1ccccc1)N1CCCCN2[C@@H](CO)[C@H](c3ccc(C#Cc4cccnc4)cc3)[C@@H]2C1 | 17.6% (inactive)
36 | COc1ccc(S(=O)(=O)Nc2ccc3c(c2)CC(=O)N([C@H](C)CO)C[C@@H](C)[C@H](CN(C)S(=O)(=O)c2c(C)noc2C)O3)cc1 | -6.33% (inactive)
37 | COC(=O)C1=C(C)N(Cc2cccc(C(F)(F)F)c2)C(=NCc2ccccc2)NC1c1ccccc1C(F)(F)F (stereo not given) | -6.35% (inactive)
38 | COc1ccc(NC(=O)Nc2cccc3c2O[C@H](CN(C)S(=O)(=O)c2ccc(F)cc2)[C@H](C)CN([C@H](C)CO)C3=O)cc1 | -3.75% (inactive)
39 | C[C@@H]1CN([C@@H](C)CO)C(=O)c2cccc(NC(=O)c3ccc(-c4nccs4)cc3)c2O[C@@H]1CN(C)S(=O)(=O)c1ccccc1 | -5.21% (inactive)
40 | COc1ccc2c3c([nH]c2c1)[C@@H](CO)N(Cc1ccccc1F)CC31CN(C(=O)C2CC2)C1 | 2.19% (inactive)
41 | Cc1ccc(-c2cc(=O)c3ccc(Cl)cc3[nH]2)cc1 | 0.541% (inactive)
42 | C[C@@H]1CCCCO[C@H](CN(C)C(=O)Nc2ccc3c(c2)OCO3)[C@H](C)CN([C@H](C)CO)C(=O)c2cc(NS(C)(=O)=O)ccc2O1 | 11.9% (inactive)
43 | COC(=O)C1=C(C)N(Cc2ccc(C(F)(F)F)cc2)C(=NCc2ccccc2)NC1c1ccccc1C(F)(F)F (stereo not given) | 16% (inactive)
44 | C[C@H](CO)N1C[C@H](C)[C@H](CN(C)S(=O)(=O)c2ccc(C#N)cc2)Oc2ncc(-c3cccc(F)c3)cc2C1=O | 2.2% (inactive)

Row | SMILES | CPE inhibition
45 | CCNC(=O)Nc1ccc2c(c1)C(=O)N(C)[C@@H]1CC[C@@H](CC(=O)NCCOC)O[C@@H]1CO2 | -6.67% (inactive)
46 | COc1ccc([Si](C)(C)[C@@H]2[C@@H](CCO)O[C@]3(C(=O)N(Cc4cccc(N5CCCCC5=O)c4)c4ccccc43)[C@H]2C)cc1 | 3.86% (inactive)
47 | OC[C@H]1[C@H](c2ccc(-c3cccc(F)c3)cc2)[C@@H]2CN(Cc3cncnc3)CCCCN12 | 58.8% (active)
48 | C[C@H]1CN([C@@H](C)CO)C(=O)c2cc(NS(=O)(=O)c3cccs3)ccc2O[C@@H]1CN(C)C(=O)Nc1ccccc1 | 22.2% (active)
49 | COCC(=O)Nc1ccc2c(c1)C(=O)N(C)C[C@@H](OC)[C@H](C)CN(C(=O)c1cccnc1)[C@H](C)CO2 | 7.26% (inactive)
50 | Cc1noc(C)c1S(=O)(=O)N(C)C[C@@H]1OCc2ccccc2-c2ccccc2C(=O)N([C@@H](C)CO)C[C@H]1C | 4.05% (inactive)
51 | COc1ccc(-c2ccc([C@@H]3[C@@H](C#N)N(C(=O)C4CCC4)[C@@H]3CO)cc2)cc1 | -14% (inactive)
52 | COc1ccc(NC(=S)Nc2ccc(S(N)(=O)=O)cc2)c(C)c1 | 5.31% (inactive)
53 | COc1ccc(NC(=O)N(C)C[C@@H]2Oc3ccc(NC(=O)CCC(F)(F)F)cc3C(=O)N([C@@H](C)CO)C[C@H]2C)cc1 | -3.47% (inactive)
54 | COc1cccc(NC(=O)N(C)C[C@H]2Oc3cc(/C=C/c4ccccc4)ccc3S(=O)(=O)N([C@H](C)CO)C[C@@H]2C)c1 | 1.83% (inactive)
55 | CC(=O)N1C[C@@H]2[C@H](c3ccccc31)[C@H](CO)N2Cc1ccc(Cl)cc1 | 16.8% (inactive)
56 | COCC#Cc1cnc2c(c1)C(=O)N([C@@H](C)CO)C[C@@H](C)[C@@H](CN(C)C(=O)Nc1ccc(OC)cc1)O2 | -9.58% (inactive)
57 | C[C@@H]1CN([C@H](C)CO)C(=O)Cc2cc(NC(=O)Nc3cccc4ccccc34)ccc2O[C@@H]1CN(C)Cc1ccc(C(F)(F)F)cc1 | 20.3% (active)
58 | O=C(C[C@H]1CC[C@H]2[C@@H](COC[C@H](O)CN2CCC(F)(F)F)O1)N1CCC(Cc2ccccc2)CC1 | 0.858% (inactive)
59 | COc1ccccc1S(=O)(=O)N[C@H]1CC[C@@H](CC(=O)NCc2cc(F)cc(F)c2)O[C@H]1CO | -1.83% (inactive)
60 | C[C@@H]1CCCCO[C@@H](CN(C)C(=O)Nc2ccc(C(F)(F)F)cc2)[C@H](C)CN([C@H](C)CO)C(=O)c2cc(NC(=O)C3CCCCC3)ccc2O1 | 22.5% (active)
61 | COCC#Cc1cnc2c(c1)C(=O)N([C@@H](C)CO)C[C@@H](C)[C@@H](CN(C)C(=O)Nc1ccccc1OC)O2 | 8.53% (inactive)
62 | CC1(C)CN(CCc2ccccc2)C(=O)[C@H]1CC(=O)Nc1ccc(Br)cc1 | 0.989% (inactive)
63 | Cc1ccc2nc(-c3ccc(CN4CCC(n5cc(-c6ccccc6)[nH]c5=O)CC4)cc3)c(-c3ccccc3)nc2c1 | -12.7% (inactive)
64 | O=C(C[C@@H]1CC[C@H](NS(=O)(=O)c2cccc(F)c2)[C@H](CO)O1)N1CCCCC1 | -2.32% (inactive)
65 | COc1ccc2c3c(n(C)c2c1)[C@H](CO)N(C(=O)C1CCCC1)CC31CCN(C(=O)c2ccncc2)CC1 | 4.15% (inactive)
